Inconclusive results are not listed. Activity calls are given as the source filed them. Unless noted, the call rests on the fitted dose curve.
Assays:
[1] = Nuclear factor erythroid 2-related factor 2/antioxidant responsive element (Nrf2/ARE) small molecule agonists: qHTS cell viability counter screen in human keratinocytes (AID 1919968; active means well fitted curve in the direction sought with a large enough effect in the repeat runs; an effect the other way counts as inactive or inconclusive; further: nearly all actives have a fitted effect of over 55% in size)
Procedure, shortened: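 Seed 1,500 KeratinoSens cells per well, then incubate 5 h at 37 C/5% CO2. Add compounds in DMSO and incubate 23 h. Add CellTiter-Fluor, wait 1 h and read fluorescence.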

[2] = Nuclear factor erythroid 2-related factor 2/antioxidant responsive element (Nrf2/ARE) small molecule agonists: luciferase reporter gene qHTS assay in human keratinocytes (AID 1919969); further: nearly all actives have a fitted effect of over 35% in size
[3] = target: Gonadotropin-releasing hormone receptor (Homo sapiens) (UniProt P30968); test: Human gonadotropin-releasing hormone receptor (GnRHR) small molecule agonists, calcium flux assay in GnRHR-HEK293 cells (AID 1920063); further: nearly all actives have a fitted effect of over 35% in size
Procedure, shortened: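 Cells: HEK293 stably expressing human GnRHR. Steps: overnight (18 h) culture, 1 h calcium dye loading at 37 C, compound addition, kinetic fluorescence read at 480/540 nm. Each compound tested at 15 concentrations in triplicate.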

[4] = G protein-coupled receptor (GPCR) small molecule agonists, calcium flux assay: HEK293 wild type cell line counter screen (AID 1920065)
Procedure, shortened: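 Counter-screen of the Tox21 10K library for non-specific calcium release: dye-loaded cells received compounds in DMSO and were monitored by kinetic fluorescence (480/540 nm, 3 min). Fifteen concentrations, run in triplicate.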

[5] = p53 small molecule agonists, cell-based qHTS assay with human liver microsomes (AID 1963577);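 further: p53 response element beta-lactamase reporter cells with liver microsomes plus NADPH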
Procedure, shortened: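 Metabolically competent format: test substances, human liver microsomes and NADPH (both 0.5 mg/mL final) incubated with p53RE-bla cells 16 h at 37 C. Beta-lactamase reporter signal then quantified by fluorescence.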

[6] = p53 small molecule agonists, cell-based qHTS assay with human liver microsomes: qHTS cell viability counter screen (AID 1963579); further: nearly all actives have a fitted effect of over 45% in size
Procedure, shortened: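 Tox21 library compounds, delivered from DMSO stocks, were tested on p53RE-bla cells together with 0.5 mg/mL human liver microsomes and 0.5 mg/mL NADPH (final) over 16 h at 37 C; CellTiter-Glo luminescence served as the cytotoxicity measure.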

[7] = p53 small molecule agonists, cell-based qHTS assay with rat liver microsomes: qHTS cell viability counter screen (AID 1963580); further: nearly all actives have a fitted effect of over 45% in size
Procedure, shortened: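 Intracellular ATP, by CellTiter-Glo luminescence, defines viability. HCT-116 p53RE-bla cells, 4,000 per well, were compound-treated in the presence of rat liver microsomes and NADPH for 16 h at 37 C.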

[8] = p53 small molecule agonists, cell-based qHTS assay: qHTS cell viability counter screen (AID 1963581); further: nearly all actives have a fitted effect of over 45% in size
Procedure, shortened: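 Cells: HCT-116 with p53 response element-driven beta-lactamase. Treatment: 16 h, 37 C, compounds in DMSO. Read: CellTiter-Glo luminescence after 30 min RT.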

[9] = p53 small molecule agonists, cell-based qHTS assay (AID 1963582; active means well fitted activation curve with a large enough effect in the signal ratio in the repeat runs, not every such curve was filed as active; the % refers to the signal ratio)
Procedure, shortened: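 Quantitative HTS in p53RE-bla cells: after a 5 h settling period, compounds delivered in DMSO were left on cells for 16 h at 37 C, and reporter induction was measured as fluorescence following 2 h substrate loading.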

[10] = target: 5-hydroxytryptamine receptor 2A (Homo sapiens) (UniProt P28223); test: 5-hydroxytryptamine receptor 2A (HTR2A) small molecule antagonists, cell-based qHTS assay (AID 1963586); further: nearly all actives have a fitted effect of over 45% in size
Procedure, shortened: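 Antagonist-mode intracellular calcium assay: DOI (4 nM) added after 5 min compound pre-incubation at room temperature to dye-loaded HTR2A-CHO cells. Fluorescence followed for 3 min, sampled every second.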

[11] = target: 5-hydroxytryptamine receptor 2A (Homo sapiens) (UniProt P28223); test: 5-hydroxytryptamine receptor 2A (HTR2A) small molecule agonists, cell-based qHTS assay (AID 1963587); further: nearly all actives have a fitted effect of over 30% in size
Procedure, shortened: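 Kinetic calcium-flux fluorescence (2 min, 1 sec intervals) after compound addition in agonist mode. HTR2A-CHO cells were cultured 18 h, then dye-loaded 1 h at 37 C.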

[12] = target: Muscarinic acetylcholine receptor M1 (Homo sapiens) (UniProt P11229); test: Cholinergic receptor muscarinic 1 (CHRM1) small molecule antagonists, cell-based qHTS assay (AID 1963588); further: nearly all actives have a fitted effect of over 40% in size
Procedure, shortened: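 CHRM1-CHO calcium-flux assay, antagonist mode. Cells were seeded 18 h, dye-loaded 1 h at 37 C and given compound for 5 min at RT, then acetylcholine was added at 50nM. FDSS fluorescence was read 3 min; 15 concentrations, three runs.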

[13] = target: Muscarinic acetylcholine receptor M1 (Homo sapiens) (UniProt P11229); test: Cholinergic receptor muscarinic 1 (CHRM1) small molecule agonists, cell-based qHTS assay (AID 1963589); further: nearly all actives have a fitted effect of over 35% in size
Procedure, shortened: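 Agonist-mode qHTS in CHO cells stably carrying human muscarinic M1. Intracellular calcium is tracked by fluorescence every second after compound transfer; each compound runs at 15 concentrations in three independent runs.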

[14] = cAMP Responsive Elements (CRE) small molecule agonists, cell-based qHTS assay (AID 1963590)
Procedure, shortened: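 Agonist mode qHTS in CRE-bla HEK 293T cells: compounds dosed from DMSO for 3 h at 37 C/5% CO2, followed by LiveBLAzer B/G FRET substrate for 2 h at room temperature.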

[15] = cAMP Responsive Elements (CRE) small molecule antagonists, cell-based qHTS assay (AID 1963591; active means well fitted inhibition curve with a large enough effect in the signal ratio in the repeat runs, not every such curve was filed as active; the % refers to the signal ratio)
Procedure, shortened: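 Antagonist mode: test compounds are co-incubated with the adenylyl cyclase activator NKH477 (0.25 uM final) on CRE-bla HEK293T cells for 3 h at 37 °C, followed by LiveBLAzer substrate loading.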

[16] = target: Beta-2 adrenergic receptor (Homo sapiens) (UniProt P07550); test: Adrenergic beta2 receptor (ADRB2) small molecule antagonists, cell-based qHTS assay (AID 1963592); further: series mostly up to about 92 µM; nearly all actives have a fitted effect of over 50% in size
Procedure, shortened: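 Cells (CHO, stable ADRB2 overexpression) incubated 18-20hr at 37C; compounds added from DMSO; agonist mix (1nM isoproterenol, 100uM IBMX, 25uM Ro-20-1724) added; 0.5hr RT; d2-cAMP and anti-cAMP-cryptate added; 1hr RT; 665/615 nm read.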

[17] = target: D(2) dopamine receptor (Homo sapiens) (UniProt P14416); test: Dopamine D2 receptor (DRD2) small molecule agonists, cell-based qHTS assay (AID 1963594); further: nearly all actives have a fitted effect of over 35% in size
Procedure, shortened: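 cAMP accumulation in DRD2-HEK293 cells measured by HTRF after 1 h detection; compounds added 10 min before NKH477 (200nM […]) forskolin-analogue stimulation, 30 min at room temperature, with Ro20-1724 present at 0.1 mM final.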

[18] = target: D(2) dopamine receptor (Homo sapiens) (UniProt P14416); test: Dopamine D2 receptor (DRD2) small molecule antagonists, cell-based qHTS assay (AID 1963595; active means well fitted inhibition curve with a large enough effect in the signal ratio in the repeat runs, with a control signal flat; the % refers to the signal ratio)
Procedure, shortened: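 DRD2-HEK293; 0.1 mM Ro20-1724; cpd 10 min RT; NKH477 200 nM + quinpirole 12 nM, 30 min RT; HTRF cAMP (cAMP-d2/anti-cAMP cryptate), 665/620 nm ratio after 1 h.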

[19] = target: Beta-2 adrenergic receptor (Homo sapiens) (UniProt P07550); test: Adrenergic beta2 receptor (ADRB2) small molecule agonists, cell-based qHTS assay (AID 1963593);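 further: CHO cells stably overexpressing human ADRB2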
Procedure, shortened: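 CHO cells stably over-expressing ADRB2 were plated overnight at 37C, then dosed with compounds plus a stimulation mix containing 100uM IBMX and 25uM Ro-20-1724 for 0.5hr at room temperature. cAMP was measured by HTRF competition, 1hr.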

[20] = target: KiSS-1 receptor (Homo sapiens) (UniProt Q969F8); test: Human kisspeptin (KISS1R) small molecule agonists, calcium flux assay in KISS1R-HEK293 cells (AID 1920064; active means well fitted curve in the direction sought with a large enough effect in the repeat runs; an effect the other way counts as inactive or inconclusive)
Procedure, shortened: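 Cells plated and incubated 18 h; dye added, 1 h at 37 C; compounds in DMSO pinned in; signal read at 480/540 nm every second for 3 min. Each compound tested at 15 concentrations in triplicate.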

Measured: Potency

Gonadotropin-releasing hormone receptor (Homo sapiens), sequence (P30968 whole entry, looked up): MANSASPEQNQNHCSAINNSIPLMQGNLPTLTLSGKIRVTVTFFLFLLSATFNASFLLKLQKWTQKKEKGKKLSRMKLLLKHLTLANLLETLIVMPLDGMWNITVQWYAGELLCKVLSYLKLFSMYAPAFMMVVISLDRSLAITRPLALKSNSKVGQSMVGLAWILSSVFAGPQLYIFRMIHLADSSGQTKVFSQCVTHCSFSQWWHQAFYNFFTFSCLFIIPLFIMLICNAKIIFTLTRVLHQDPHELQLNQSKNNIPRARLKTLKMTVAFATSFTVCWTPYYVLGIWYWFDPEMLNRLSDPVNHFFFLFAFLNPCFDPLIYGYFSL
5-hydroxytryptamine receptor 2A (Homo sapiens), sequence (P28223 whole entry, looked up): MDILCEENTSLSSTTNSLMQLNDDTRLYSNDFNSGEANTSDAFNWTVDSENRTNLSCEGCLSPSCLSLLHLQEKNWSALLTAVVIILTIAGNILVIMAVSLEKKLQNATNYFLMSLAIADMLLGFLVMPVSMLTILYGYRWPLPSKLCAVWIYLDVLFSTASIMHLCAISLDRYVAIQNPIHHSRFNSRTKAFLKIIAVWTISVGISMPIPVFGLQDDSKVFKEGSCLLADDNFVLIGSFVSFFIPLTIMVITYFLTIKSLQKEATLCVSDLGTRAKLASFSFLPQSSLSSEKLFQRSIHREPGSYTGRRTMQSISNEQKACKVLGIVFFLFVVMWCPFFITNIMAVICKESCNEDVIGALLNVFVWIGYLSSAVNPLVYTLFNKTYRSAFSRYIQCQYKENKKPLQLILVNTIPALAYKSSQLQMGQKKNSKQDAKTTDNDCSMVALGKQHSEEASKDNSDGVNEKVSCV
Beta-2 adrenergic receptor (Homo sapiens), sequence (P07550 whole entry, looked up): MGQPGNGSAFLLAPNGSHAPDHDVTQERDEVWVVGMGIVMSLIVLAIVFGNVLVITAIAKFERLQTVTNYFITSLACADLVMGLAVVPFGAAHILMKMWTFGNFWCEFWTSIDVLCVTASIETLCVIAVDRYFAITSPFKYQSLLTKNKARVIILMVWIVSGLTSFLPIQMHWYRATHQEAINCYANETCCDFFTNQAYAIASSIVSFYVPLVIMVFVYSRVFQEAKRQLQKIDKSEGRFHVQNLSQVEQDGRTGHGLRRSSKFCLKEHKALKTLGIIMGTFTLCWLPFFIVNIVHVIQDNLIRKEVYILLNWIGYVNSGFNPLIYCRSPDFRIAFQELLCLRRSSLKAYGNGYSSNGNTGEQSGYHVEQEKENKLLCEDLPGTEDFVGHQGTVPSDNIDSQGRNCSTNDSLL
Muscarinic acetylcholine receptor M1 (Homo sapiens), sequence (P11229 whole entry, looked up): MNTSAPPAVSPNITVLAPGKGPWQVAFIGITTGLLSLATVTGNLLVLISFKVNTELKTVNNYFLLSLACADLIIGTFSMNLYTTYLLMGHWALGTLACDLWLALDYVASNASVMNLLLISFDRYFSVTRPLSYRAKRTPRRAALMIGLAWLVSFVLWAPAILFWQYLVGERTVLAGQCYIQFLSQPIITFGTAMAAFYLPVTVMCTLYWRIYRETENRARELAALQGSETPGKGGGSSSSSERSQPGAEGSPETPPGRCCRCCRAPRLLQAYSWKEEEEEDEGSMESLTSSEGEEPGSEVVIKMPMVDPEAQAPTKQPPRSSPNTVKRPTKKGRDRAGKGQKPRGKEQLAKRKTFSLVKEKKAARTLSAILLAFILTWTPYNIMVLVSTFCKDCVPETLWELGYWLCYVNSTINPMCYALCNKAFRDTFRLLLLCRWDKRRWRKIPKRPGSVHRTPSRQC
D(2) dopamine receptor (Homo sapiens), sequence (P14416 whole entry, looked up): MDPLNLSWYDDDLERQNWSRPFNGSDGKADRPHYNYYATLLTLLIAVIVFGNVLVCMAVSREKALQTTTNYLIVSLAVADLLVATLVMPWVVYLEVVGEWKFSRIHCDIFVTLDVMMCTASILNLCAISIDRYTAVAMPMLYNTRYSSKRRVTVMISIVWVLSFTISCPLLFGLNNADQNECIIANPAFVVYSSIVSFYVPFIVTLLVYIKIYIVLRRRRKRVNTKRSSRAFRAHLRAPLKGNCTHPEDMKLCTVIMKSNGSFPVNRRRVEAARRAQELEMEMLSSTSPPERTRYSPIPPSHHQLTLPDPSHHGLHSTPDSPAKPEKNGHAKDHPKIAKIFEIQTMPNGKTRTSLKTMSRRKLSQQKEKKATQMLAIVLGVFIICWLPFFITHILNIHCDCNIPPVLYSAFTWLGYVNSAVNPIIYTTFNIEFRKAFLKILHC
KiSS-1 receptor (Homo sapiens), sequence (Q969F8 whole entry, looked up): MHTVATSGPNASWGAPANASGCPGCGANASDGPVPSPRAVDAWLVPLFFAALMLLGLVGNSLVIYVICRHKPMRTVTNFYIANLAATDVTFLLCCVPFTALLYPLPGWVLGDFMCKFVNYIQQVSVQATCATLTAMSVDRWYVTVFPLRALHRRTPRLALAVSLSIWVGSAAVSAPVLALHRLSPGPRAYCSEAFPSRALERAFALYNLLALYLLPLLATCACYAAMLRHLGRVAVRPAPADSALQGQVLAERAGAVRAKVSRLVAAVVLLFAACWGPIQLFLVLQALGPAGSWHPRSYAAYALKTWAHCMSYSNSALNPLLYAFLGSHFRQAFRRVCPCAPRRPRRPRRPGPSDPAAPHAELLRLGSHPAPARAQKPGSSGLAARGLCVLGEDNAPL

COc1cc(Cl)ccc1Cl
not listed: [19] | [20]
inactive: all other assays above

COc1ccc(C(=O)CC(=O)c2ccc(C(C)(C)C)cc2)cc1
not listed: [20]
inactive: all other assays above

CCC(C)(Oc1ccc(C2(c3ccc(OC(C)(CC)C(=O)O)cc3)CCCCC2)cc1)C(=O)O (stereo not drawn)
not listed: [14] | [18] | [20]
inactive: all other assays above

NC(=O)NC1N=C([O][Al])NC1=O (stereo not drawn)
not listed: [20]
inactive: all other assays above

CO[Si](CCCCl)(OC)OC
not listed: [4] | [5] | [6] | [11] | [17]
inactive: all other assays above

Cc1ccc2c(c1)OCC(=O)CO2
not listed: [13] | [19] | [20]
inactive: all other assays above

FC(F)(F)/C(=N\OCC1OCCO1)c1ccc(Cl)cc1
not listed: [19] | [20]
inactive: all other assays above

COC(C)(C)CCO
not listed: [14] | [18] | [20]
inactive: all other assays above

Cc1cc(C)c(C)c(O)c1
not listed: [20]
inactive: all other assays above

CC1(C)[C@H]2CC[C@]1(C)[C@H](O)C2
not listed: [19] | [20]
inactive: all other assays above

C=CC(C)(CCC=C(C)C)OC(=O)CC (stereo not drawn)
not listed: [20]
inactive: all other assays above

C=CC(C)(CCC=C(C)C)OC=O (stereo not drawn)
not listed: [20]
inactive: all other assays above

CCCN1C=CN(C)C1
not listed: [4] | [5] | [8] | [9] | [10] | [12]
inactive: all other assays above

O=C1C=CC(=O)O1
not listed: [20]
inactive: all other assays above
